From PubChem BioAssay AID463173 (ICCB-Longwood Screening Facility, Harvard Medical School, 2010)
The whole screen tested about 52,000 compounds, of which about 4,300 (8.3%) were called active. Many of the other results were omitted from the sample, so actives are more common in it than they were. Values without a mark were called inactive. Rule as the data show it: active = survival mostly below about 52% (no sharp cut-off); inactive = mostly above about 56%.

Each compound was assayed on DeltatarO mutant (assay: growth inhibition of S. aureus wild type versus tarO mutant, primary screen, teichoic acid synthesis inhibitors, RN4220, OD600 (AID 463173)). Conditions: OD600, 18 h, stronger effect = lower value, screened at 18.75 µg/mL (by protocol).

SMILES | survival
Cc1ccc(-n2ncc3c(NCCC4=CCCCC4)ncnc32)cc1 | 20% (active)
COc1ccccc1-c1c(C(F)(F)F)oc2c(CN3CCCCC3C)c(O)ccc2c1=O (centres undefined) | 62%
CC(=O)c1ccc(S(=O)(=O)N2CCn3cccc3C2c2ccccc2F)cc1 (centres undefined) | 82%
Clc1ncnc2sc3c(c12)CCCC3 | 86%
COc1cc(OC)c(NC(c2nnc(-c3ccccc3)o2)c2ccc(F)cc2Cl)cc1Cl (centres undefined) | 61%
CCc1ccc(CN(Cc2ccco2)C(=O)COc2ccc(Cl)c(C)c2)cc1 | 38% (active)
CCOc1ccccc1NC(=O)CSc1nnc2[nH]c(=O)cc(-c3ccccc3)n12 | 98%
CC1CCN(S(=O)(=O)c2ccc3c(c2)CCN3C(=O)Nc2ccccc2Br)CC1 | 76%
Cc1ccc(OCC(=O)NCC(=O)OCc2cc(=O)n3nc(C(C)C)sc3n2)cc1 | 97%
Cc1ccc(-c2nn3c(-c4ccc(C)cc4)nnc3c3ccccc23)cc1 | 20% (active)
CCOC(=O)C1CCN(S(=O)(=O)c2cc3c4c(c2)C(C)C(=O)N4CCC3)CC1 (centres undefined) | 98%
COc1ccc(NS(=O)(=O)c2ccc3c(c2)[C@H]2C=CC[C@H]2[C@@H](c2ccc(C(=O)O)cc2)N3)cc1 | 72%
COc1cccc(N2CCN(C(=O)c3cc4c(s3)-c3ccccc3OC4)CC2)c1 | 98%
COC(=O)c1ccc(NC(=O)c2cc3cc4ccc(OC)c(Cl)c4nc3s2)cc1 | 98%
Cc1nnc(SCC(=O)O)n1N | 114%
O=C(CCc1ccccc1)NC1CC(=O)N(c2ccccc2)C1 (centres undefined) | 94%
O=C1CSC(=Nc2cccc(C(=O)O)c2)N1 | 82%
COc1ccc(CNC(=O)COCc2cc(-c3cccs3)on2)cc1 | 107%
O=S(=O)(c1ccc(Cl)cc1)c1nc(-c2cccs2)oc1SCc1ccc(F)cc1 | 67%
CC(C)Oc1ccc(CNS(=O)(=O)c2ccc3c(c2)C(C)(C)C(=O)N3C)cc1 | 84%
Nc1nnc(SCc2ccccc2)s1 | 49% (active)
CCCCCCn1c(CNC(=O)c2ccccc2)nc2ccccc21 | 66%
COc1cc(NC(=O)c2noc3c2CC(C(C)(C)C)CC3)cc(OC)c1OC (centres undefined) | 40% (active)
COc1ccc(-c2cc(C(F)(F)F)nc(SCC(=O)N3CCCCC3)n2)cc1OC | 71%
Cc1ccc(NC(=O)Cn2c(=O)n(Cc3ccc4c(c3)OCO4)c(=O)c3ccc(C(=O)NC4CCCCC4)cc32)c(C)c1 | 100%
CCOc1ccc(Nc2oc(/C=C/c3ccc(OC)c(OC)c3)nc2C#N)cc1 | 55% (active)
CCOC(=O)C1=C(CN2CCCCC2)NC(=O)NC1c1ccc(OC)cc1 (centres undefined) | 84%

SMILES | survival
Cn1c(CNC(=O)CSc2n[nH]c(-c3ccccc3)n2)nc2ccccc21 | 89%
CC(C)(C)c1ccc(C(=O)NCC(c2ccco2)S(=O)(=O)c2ccccc2)cc1 (centres undefined) | 101%
COc1ccc(-c2nc3ccccc3o2)cc1NC(=O)c1ccc(-c2ccc(C)c(Cl)c2)o1 | 41% (active)
Cc1ccc2c(=O)cc(C(=O)Nc3sc4c(c3C(=O)NCC3CCCO3)CCCC4)oc2c1 (centres undefined) | 71%
CCCC1N=C2c3ccccc3N=C(SCC(=O)NCCc3ccc(Cl)cc3)N2C1=O (centres undefined) | 93%
Cc1nc2nc(NC(=O)c3ccc(C(C)(C)C)cc3)[nH]n2c(=O)c1Cl | 98%
Cc1cc(N2CCCCC2)nc2ccc(NC(=O)/C=C/c3ccc(OC(C)C)cc3)cc12 | 50%
Cc1ccccc1Cc1c(C)nc2nc(SCC(=O)NC(C)c3ccccc3)nn2c1C (centres undefined) | 57% (active)
COc1ccccc1NC(=O)CCN1CCC(C(N)=O)CC1 | 193%
Cc1ccc(OCCCCn2c(CCNC(=O)C(C)(C)C)nc3ccccc32)cc1 | 42% (active)
Cc1cc(Nc2cc(Cl)ccc2C)n2nc(Cc3ccccc3)nc2n1 | 50%
CC(C)CCNC(=O)c1c[nH]c2ccc(S(=O)(=O)Nc3cccc(C(F)(F)F)c3)cc2c1=O | 74%
CSc1ncc(Cl)c(C(=O)Nc2ccc(S(=O)(=O)N3CCCC(C)C3)cc2)n1 (centres undefined) | 79%
Cc1ccc(S(=O)(=O)Nc2ccc3nc(-c4cccc(Cl)c4)oc3c2)cc1 | 28% (active)
COc1ccc(CCN2C(=O)CN(C3CCCCCC3)C(=O)C2c2ccc(Cl)cc2)cc1OC (centres undefined) | 81%
O=C(Nc1ccc(F)c(Cl)c1)C1CCN(c2ncccn2)CC1 | 63%
O=C(NC1CCCCC1)C1OC(c2ccccc2)OC1C(=O)NC1CCCCC1 (centres undefined) | 86%
N#Cc1nc2c(nc1C#N)-c1ccccc1C2=O | 19% (active)
COc1cccc(N2CCN(c3ncnc4onc(-c5ccc(F)cc5)c34)CC2)c1 | 83%
COc1cccc(CNC(=O)C2CCCN(S(=O)(=O)c3cn(C)cn3)C2)c1 (centres undefined) | 75%
CCCC(=O)c1ccc(OC(=O)c2c(-c3ccccc3Cl)noc2C)cc1 | 102%
COCCOC(=O)c1c(-c2ccccc2)c(-c2ccccc2)nn(C)c1=O | 65%
Cc1ccc(C)c(N2CCN(Cc3csc(C)c3)CC2)c1 | 119%
Cc1cccc(OCCSc2nc3ccc(NC(=O)COc4ccccc4)cc3s2)c1 | 78%
Cn1nnnc1SCCCNCc1ccc(-c2ccc(F)c(Cl)c2)o1 | 82%
CCc1nnc2c(N3CCN(c4cccc(C(F)(F)F)c4)CC3)nc3ccccc3n12 | 108%
CCC1CN(C(=O)N2CCC(C(=O)NCc3ccc(N(C)C)cc3)CC2)c2ccccc2O1 (centres undefined) | 73%
